FBPA Giardia inh = blocks Giardia fructose-bisphosphate aldolase activity | Potency, µM (series often up to 59.6 µM), for the others: at the top dose activity, negative = inhibition, most hits filed as inhibitors | purified Giardia FBPA | actives 0.71% (n = 290,000) | A8B2U2; further: potency means the concentration at half of the fitted maximal effect; on the % scale 0 is the no-effect control and ±100 the full control effect; nearly all actives have a fitted effect of over 55% in size
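Giardia FBPA (40 nM reagent) was preincubated 10 min at RT with compound (up to 57.5 uM final), then substrate plus GAPDH/TPI/NAD/arsenate coupling system with diaphorase/resazurin was added; resorufin fluorescence (525/598 nm) was read after 20 min.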
LmPK inhibitor = blocks Leishmania mexicana pyruvate kinase activity; Q27686; actives 0.37% (n = 290,000); Potency, µM (series often up to 57.5 µM), for the others: top-dose activity change, negative = inhibition, hits mostly inhibitors; purified LmPK, Kinase-Glo ATP luminescence, 1 h; further: potency means the concentration at half of the fitted maximal effect; on the % scale 0 is the no-effect control and ±100 the full control effect
Target sequence (Q27686 whole entry, looked up): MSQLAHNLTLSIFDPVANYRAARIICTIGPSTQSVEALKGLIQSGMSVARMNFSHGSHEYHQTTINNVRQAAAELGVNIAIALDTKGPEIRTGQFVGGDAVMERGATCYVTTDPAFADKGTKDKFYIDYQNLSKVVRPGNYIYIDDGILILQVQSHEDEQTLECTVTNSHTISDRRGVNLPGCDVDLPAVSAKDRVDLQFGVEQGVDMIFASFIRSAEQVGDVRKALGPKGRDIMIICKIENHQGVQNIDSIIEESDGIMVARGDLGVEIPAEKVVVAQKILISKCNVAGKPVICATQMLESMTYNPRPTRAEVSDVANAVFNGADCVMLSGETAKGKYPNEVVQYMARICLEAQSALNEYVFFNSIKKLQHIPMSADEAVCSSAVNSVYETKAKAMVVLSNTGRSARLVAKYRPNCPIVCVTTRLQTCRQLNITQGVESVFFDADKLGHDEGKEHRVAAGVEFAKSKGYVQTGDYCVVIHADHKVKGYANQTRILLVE
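Purified LmPK (0.1 nM) with 0.5 mM PEP and 0.1 mM ADP in imidazole buffer pH 7.2 with MgCl2/KCl, 1 h at room temperature. ATP formed was read by luciferase luminescence and normalized to no-enzyme and uninhibited controls.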
RE007 growth inh = less growth of the S. pombe RE007 Vpr strain. S. pombe RE007 Vpr strain, BacTiter-Glo ATP luminescence, 24 h. Potency, µM (series often up to 92.2 µM), for inactives: at the top dose activity change, negative = less growth, usual class: inhibitors. actives 0.21% (n = 360,000); active means well fitted falling curve with a large enough effect; inconclusive means small, poorly fitted or top-dose-only effect; inactive means no such curve, though single readings can be large or run the other way; further: potency means the concentration at half of the fitted maximal effect; on the % scale 0 is the no-effect control and ±100 the full control effect; nearly all actives have a fitted effect of over 50% in size
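Fission yeast strain RE007, carrying one chromosomally integrated HIV-1 vpr copy, was seeded at OD 0.01 in PMG+AL medium with 23 nL pinned compound. After 24 h at 30 °C and 99% humidity, viability was read by BacTiter-Glo luminescence.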
TbPYK inhibitor = T. brucei pyruvate kinase inhibition | Q57TT1 | TbPYK enzyme, Kinase-Glo Plus ATP luminescence, 45 min | Potency, µM (highest dose often 76.8 µM), without a hit: at the top dose activity, negative = inhibition, actives largely listed as inhibitors | actives 0.12% (n = 410,000); further: potency means the concentration at half of the fitted maximal effect; on the % scale 0 is the no-effect control and ±100 the full control effect; nearly all actives have a fitted effect of over 50% in size
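Glycolytic pyruvate kinase of T. brucei was incubated with substrate, test compound and 130 uM ADP for 45 minutes at room temperature. Luminescent Kinase-Glo Plus signal was measured after 10 minutes.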
NS1 function inh = blocks influenza NS1 protein function; actives 0.4% (n = 270,000); Potency, µM (highest dose often 46.1 µM), for the others: at the top dose activity, positive = more growth; calls by dose curve; further: potency means the concentration at half of the fitted maximal effect; actives are rising curves; nearly all actives have a fitted effect of over 50% in size
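S. cerevisiae expressing influenza A NS1, grown in glucose, washed, then diluted 1:100 into pH 6.0 -URA galactose medium with 23 nl compound. Growth recovery read as OD600; NS1-free strain serves as control.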
Sm TGR block = blocks Schistosoma mansoni thioredoxin glutathione reductase. purified TGR, DTNB reduction, TNB absorbance 405 nm. actives 3% (n = 360,000). Potency, µM (series often up to 114 µM), without a hit: at the top dose activity change, negative = inhibition, actives largely listed as inhibitors; further: potency means the concentration at half of the fitted maximal effect; on the % scale 0 is the no-effect control and ±100 the full control effect; nearly all actives have a fitted effect of over 60% in size
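Kinetic colorimetric format: TGR-catalysed, NADPH-driven DTNB reduction monitored via TNB absorbance. Enzyme dispensed at 20 nM; compound exposure 15 min at room temperature before reaction start.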
Flu NS1 inh = validation of influenza NS1 protein function inhibitors. AID 492980. 1,400 tested, under 10 active. influenza NS1 function cell assay, 15-point titration. shares compounds with NS1 function inh. activity change, negative = inhibition, % at 32.9 µM; calls by dose curve; further: 0% is about no effect
Flu PR8 replic = reduces influenza A/PR/8/34 replication in MDCK cells. shares compounds with NS1 function inh. MDCK infected influenza A/PR/8/34, virus titer TCID50; stronger effect = lower value. virus titer (log TCID50), log10 TCID50 at 5 µM. actives 30% (n = 95). AID 504647; call rule not given here
* marks the source's active call; other numbers are inactive results; ? = inconclusive; nt = no result given; [ ] = remark or other dose. Hits are enriched below; roughly 3.5% of the tested compounds scored in any of these assays. Unless noted, the call rests on the fitted dose curve; in most records, active means well fitted curve in the direction sought with a large enough effect; inconclusive means small, poorly fitted or top-dose-only effect, or another doubt; inactive means no such curve, though single readings can be large; an effect the other way counts as inactive or inconclusive.

SMILES	FBPA Giardia inh	LmPK inhibitor	RE007 growth inh	TbPYK inhibitor	NS1 function inh	Sm TGR block	Flu NS1 inh	others
CC(=O)N/N=C(\C)c1ccc2c(c1)OCCO2	3%	-4%	0%	-2%	nt	1%	nt
O=C(Nc1ccccc1C(F)(F)F)c1ccccn1	-21%	-4%	-19%	4%	nt	-2%	nt
Cc1ccc(OCC(=O)O/N=C(\N)c2ccncc2)c(C)c1	4%	-3%	-2%	-4%	-31%	-2%	nt
C=CCNC(=O)/C(C#N)=C/c1cn(-c2ccccc2)nc1-c1ccc(OC)c([N+](=O)[O-])c1	-3%	0%	-22%	-13%	?	-3%	30
N#CCSCC(=O)Nc1ccc(F)cc1	3%	-7%	4%	3%	14µM*	6%	-2
COc1ccccc1N1CCN(C2CCCN(C(=O)c3cscn3)C2)CC1 (stereo not drawn)	-6%	4%	-17%	1%	?	1%	-13
O=C(NC1CCCC1)c1ccc(CS(=O)Cc2ccc(Cl)cc2)o1 (stereo not drawn)	nt	-4%	2%	0%	3%	?	nt
CC(=O)Nc1ccc(S(=O)(=O)Oc2ccc(C(=S)N3CCC(O)CC3)cc2)cc1	12%	9%	-3%	-20%	?	-2%	-18
CCCOc1ccc(N2C(=O)CC(N(CCC)C(=O)CCC(=O)O)C2=O)cc1 (stereo not drawn)	-1%	2%	-5%	-4%	-3%[9.22 µM]	-9%	nt
O=C(Cn1cc2c(n1)CCCC2)NCCCN1CCN(C2CCCCC2)CC1	-2%	3%	-5%	-2%	8.9µM*	-14%	8
CC(=O)Nc1nc(C)c(-c2csc(Nc3ccc(O)cc3)n2)s1	-8%	1%	10%	-21%	3.2µM*	-24%	18
CCc1nnc(SCc2nc(-c3cccc(Cl)c3)oc2C)c2cc3sc(C)cc3n12	nt	nt	nt	-9%	nt	5%	nt
Cc1ccc(C(=O)O)cc1NC(=S)NC(=O)c1ccc(-c2ccccc2)cc1	0%	5%	19%	-1%	7%	?	nt
O=C(C1CCCCC1)N1CCC(c2nc3ccccc3[nH]2)CC1	0%	-3%	2%	-8%	-8%	22%	nt
CCOC(=O)c1nc2cc3n(c(C)c-2c1C)C(C)C(C)=C3C (stereo not drawn)	-18%	-2%	-7%	-3%	18%	-1%	nt
O=C(CCc1nc2cccnc2n1Cc1cccs1)Nc1cccc(Cl)c1	nt	nt	nt	0%	nt	-12%	nt
Oc1ccc(/C=N/Nc2ncnc3c2ncn3Cc2ccccc2)cc1O	?	-1%	8%	3%	14µM*	-24%	0
COc1cc(C2C(C#N)=C(N)Oc3c2ccc2ccccc32)ccc1OCC(=O)Nc1cccc(C)c1 (stereo not drawn)	?	3%	16%	-4%	11µM*	1%	5	Flu PR8 replic=8.3
Cc1ccc(/C=N/NC(=O)CN(Cc2ccccc2)S(=O)(=O)c2ccc3c(c2)OCCO3)cc1	-2%	5%	3%	3%	13µM*	-1%	2	Flu PR8 replic=8.5
O=C(C1=NN(c2ccccc2)C2C(=O)N(c3ccccc3Cl)C(=O)C12)c1ccccc1 (stereo not drawn)	1%	5%	-13%	6%	5.6µM*	9%	-29	Flu PR8 replic=8
CSc1nn(Cc2ccc(F)cc2)c(N)c1S(=O)(=O)c1ccc(Cl)cc1	nt	nt	nt	-4%	nt	?	nt
COc1cccc(/C=N/NC(=O)c2nc(-c3ccccc3)cc(-c3ccccc3)n2)c1	-2%	2%	1%	-15%	?	1%	-26
CCS(=O)(=O)c1nnnn1-c1ccccc1S(C)(=O)=O	2%	1%	0%	-12%	14µM*	6%	5
COc1ccc(-c2[nH]c3ccccc3c2SCCNC(=O)c2cc3ccccc3oc2=O)cc1	-2%	0%	11%	-15%	10µM*	-8%	2
c1ccc(-n2nnc3ccccc32)cc1	27%	-11%	-9%	1%	-15%	3%	nt
SMILES	FBPA Giardia inh	LmPK inhibitor	RE007 growth inh	TbPYK inhibitor	NS1 function inh	Sm TGR block	Flu NS1 inh	others
CN(C)c1ccc(NC(=O)Cn2cc3c(n2)CCCC3)cc1	-14%	-1%	1%	-20%	10µM*	-26%	17
NNC(=O)COc1ccc(-c2n[nH]c(C(F)(F)F)c2-c2ccc(Br)cc2)c(O)c1	0%	1%	nt	-4%	11µM*	-15%	2
CCc1ccc(CNC(=O)c2cccc(-n3cnc4cccnc43)c2C)cc1	nt	nt	nt	4%[15.4 µM]	nt	34%	nt
COc1ccc(OC)c(/C=N/NC(=O)Cc2nc3ccccc3[nH]2)c1	10%	1%	-2%	8%	2µM*	6%	10
COC1OC(CO)C(OC2OC(C(=O)O)C(OC3OC(COS(=O)(=O)O)C(OC4OC(C(=O)O)C(OC5OC(CO)C(OC6OC(C(=O)O)C(OC7OC(COS(=O)(=O)O)C(OC8OC(C(=O)O)=C[C@H](O)C8OS(=O)(=O)O)C(O)C7NC(C)=O)[C@@H](O)C6O)C(O)C5NC(C)=O)[C@@H](O)C4O)C(O)C3NC(C)=O)[C@@H](O)C2O)C(O)C1NC(C)=O (stereo partly drawn)	-5%	nt	nt	-8%	nt	nt	nt
COc1ccc(-n2c(O)c(/C=N/NS(=O)(=O)c3ccc(C)cc3)c3ccccc3c2=O)cc1OC	-10%	0%	4%	-5%	10µM*	-10%	0

Screens (PubChem)
